Experiment [1] has as its target Luciferin 4-monooxygenase (Photinus pyralis) (UniProt P08659). The experiment can be described thus: qHTS assay to identify small molecule inhibitors of firefly luciferase (AID 1224835). Also: series mostly up to about 120 µM; nearly all actives have a fitted effect of over 25% in size. The method, boiled down: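 Inhibition of purified Photinus luciferase is measured by luminescence. Substrate levels (D-luciferin, ATP) sit at their KM values. Each compound is tested in a concentration series.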
(In general: In qHTS, concentration-response curves come from the screen itself.)

A short description of experiment [2]: qHTS assay to identify small molecule agonists of the constitutive androstane receptor (CAR) signaling pathway - cell viability counter screen (AID 1224836). Also: nearly all actives have a fitted effect of over 45% in size. Also: potency is read from the fitted curve at half-maximal effect. The method, boiled down: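 Multiplexed viability check: HepG2-CYP2B6-hCAR cells, 15-point compound dosing, 0.75 uM PK11195 final, 23 h at 37 C, CellTiter-Fluor fluorescence.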
Experiment [3] is described as follows: qHTS assay to identify small molecule antagonists of the constitutive androstane receptor (CAR) signaling pathway - cell viability counter screen (AID 1224837). Also: nearly all actives have a fitted effect of over 45% in size. Also: potency is read from the fitted curve at half-maximal effect. The method in brief: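 Cytotoxicity counter-screen: CellTiter-Fluor fluorescence after 23 h compound exposure (15-point qHTS) in double-stable HepG2-CYP2B6-hCAR cells, with 50 nM CITCO added.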
For experiment [4], the target named is Nuclear receptor subfamily 1 group I member 3 (Homo sapiens) (UniProt Q14994). Put plainly: qHTS assay to identify small molecule antagonists of the constitutive androstane receptor (CAR) signaling pathway (AID 1224838).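 Also: HepG2 cells stably expressing hCAR with CYP2B6 luciferase reporter stimulated by CITCO; nearly all actives have a fitted effect of over 40% in size.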 The method, boiled down:
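Antagonism measured as luciferase signal (ONE-Glo, 30 min, room temperature) in CAR-stimulated cells: HepG2-CYP2B6-hCAR double-stable line exposed 24 hr at 37 C to compound in a 15-point series plus 50 nM CITCO.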

Experiment [5] shares this target. The experiment can be described thus: qHTS assay to identify small molecule agonists of the constitutive androstane receptor (CAR) signaling pathway (AID 1224839).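 Also: HepG2 cells stably carrying human CAR and a CYP2B6 luciferase reporter; series mostly up to about 92 µM; nearly all actives have a fitted effect of over 15% in size.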 The method, boiled down:
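Using human hepatoma HepG2 cells engineered with hCAR and a CYP2B6-2.2kb reporter, 15-concentration compound series were incubated 24 h alongside PK11195 at 0.75 uM final, with luminescence quantified afterwards.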

Experiment [6] can be described thus: qHTS assay to identify small molecule antagonists of the estrogen related receptor signaling pathway with the pleiotropic PPARgamma coactivator (PGC) from Tox21 10K library - cell viability counter screen (AID 1224840; active = well fitted cell-killing curve with a large enough effect in the repeat runs, not every such curve was filed as active; also: nearly all actives have a fitted effect of over 40% in size; also: potency is read from the fitted curve at half-maximal effect). The method, boiled down:
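Counter-screen for cytotoxicity: after 17.5 h compound exposure at 37 C, CellTiter-Fluor reagent added to PGC/ERR cells for 30 min and fluorescence read. Cells were seeded at 2,000 per well 6 h before dosing.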

Experiment [7] can be described thus: qHTS assay to identify small molecule antagonists of the estrogen related receptor (ERR) signaling pathway from Tox21 library - cell viability counter screen (AID 1224834). Also: nearly all actives have a fitted effect of over 30% in size. Also: potency is read from the fitted curve at half-maximal effect. The method, boiled down: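 CellTiter-Fluor fluorescence, read after 30 min at 37 C, measures viability of ERR cells. Cells plated at 2,000/well and incubated 6 h before pin-tool compound addition, then exposed 17.5 hours at 37 C.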

The nature of experiment [8]: qHTS assay to identify small molecule antagonists of the estrogen related receptor signaling pathway with the pleiotropic PPARgamma coactivator (PGC) from Tox21 10K library (AID 1224841; call rule not given here; also: actives are mostly falling curves and most rising ones were filed inactive; nearly all actives have a fitted effect of over 50% in size; also: potency is read from the fitted curve at half-maximal effect). The method in brief:
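Luminescence (One-Glo, 30 min at room temperature) after 18 h compound treatment at 37 C of PGC/ERR reporter cells plated at 2,000 cells/well and settled 6 h beforehand.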

A short description of experiment [9]: qHTS assay to identify small molecule agonists of the estrogen related receptor signaling pathway with the pleiotropic PPARgamma coactivator (PGC) from Tox21 10K library (AID 1224842). Also: nearly all actives have a fitted effect of over 15% in size. The method, boiled down: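 Luminescence from One-Glo (30 min, room temperature) measured after PGC/ERR cells had 18 h at 37 C with pinned compound (23 nL in DMSO). Cells had been seeded at 2,000 per well and pre-incubated 6 h.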

The record followed here is PubChem BioAssay (Tox21).

Values joined by “and” are separate entries in the source; they are usually repeats but may differ in a detail not shown here. Identical values can stand only once. Results filed as inconclusive are left out. The source holds several records for some structures; these can differ, active in one and inactive in another. Active and inactive are the calls of the source. Unless noted, calls follow the shape of the dose curve; as a rule, active = well fitted curve in the direction sought with a large enough effect in the repeat runs; inconclusive = weak or mixed curves; inactive = no such curve, though single readings can be large; an effect the other way counts as inactive or inconclusive.

Luciferin 4-monooxygenase (Photinus pyralis), sequence (P08659 whole entry, looked up): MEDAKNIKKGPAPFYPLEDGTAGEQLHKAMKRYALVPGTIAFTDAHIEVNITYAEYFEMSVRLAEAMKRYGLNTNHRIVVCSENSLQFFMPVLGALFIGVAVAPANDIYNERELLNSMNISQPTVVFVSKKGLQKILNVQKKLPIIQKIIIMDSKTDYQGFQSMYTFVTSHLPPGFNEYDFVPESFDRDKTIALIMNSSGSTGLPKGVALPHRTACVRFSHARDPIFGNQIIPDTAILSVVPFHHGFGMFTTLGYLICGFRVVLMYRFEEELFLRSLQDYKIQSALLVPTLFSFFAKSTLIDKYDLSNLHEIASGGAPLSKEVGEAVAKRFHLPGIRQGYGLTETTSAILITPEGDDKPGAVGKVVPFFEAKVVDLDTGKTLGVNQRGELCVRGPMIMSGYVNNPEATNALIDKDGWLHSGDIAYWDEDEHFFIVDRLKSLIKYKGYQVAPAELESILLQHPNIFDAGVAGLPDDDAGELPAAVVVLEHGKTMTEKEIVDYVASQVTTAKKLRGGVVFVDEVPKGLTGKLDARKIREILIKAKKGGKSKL
Nuclear receptor subfamily 1 group I member 3 (Homo sapiens), sequence (Q14994 whole entry, looked up): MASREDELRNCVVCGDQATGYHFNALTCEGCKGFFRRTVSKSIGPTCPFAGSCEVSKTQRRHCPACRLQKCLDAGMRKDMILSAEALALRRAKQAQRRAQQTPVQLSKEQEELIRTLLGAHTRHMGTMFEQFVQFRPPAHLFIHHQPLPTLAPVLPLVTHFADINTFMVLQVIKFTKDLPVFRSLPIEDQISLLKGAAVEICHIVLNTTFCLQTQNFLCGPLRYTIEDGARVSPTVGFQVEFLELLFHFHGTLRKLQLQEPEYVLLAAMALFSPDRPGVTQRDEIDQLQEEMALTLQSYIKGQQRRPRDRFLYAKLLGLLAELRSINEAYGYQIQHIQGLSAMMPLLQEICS

With `CC(C)(C)c1cc(Cc2cc(C(C)(C)C)c(O)c(C(C)(C)C)c2)cc(C(C)(C)C)c1O`, the Potency entry in experiment [1], in experiment [2], in experiment [3], in experiment [5] and in experiment [6] was “inactive” each time. Moreover, in [4], the result was inactive.

For the molecule `O=[N+]([O-])c1ccc2nc[nH]c2c1`, the Potency entry in experiment [1], in experiment [2], in [3], in experiment [5] and in [6] was “inactive” in each case. Also, in experiment [4], the outcome was inactive.

With `O=C(O)/C=C/C(=O)O`, the Potency result in [1], in [2] and in experiment [3] was “inactive” in each case. Also, the molecule was classed as inactive in experiment [4].

`NC(=S)NNC(N)=S`: the Potency result in experiment [7], in experiment [1], in experiment [2], in experiment [3] and in experiment [6] was “inactive” each time.

`O=S(=O)(O)c1ccc(N=Nc2c(O)ccc3cc(S(=O)(=O)O)ccc23)cc1`: the Potency in experiment [7] was 30.8 µM (active) and 54.5 µM (active); in experiment [2] it was 54.7 µM (active) and 30.6 µM (active); in experiment [3], 54.7 µM (active) and 27.3 µM (active); in experiment [6], 48.6 µM (active); in experiment [8], 27.4 µM (active) and inactive. The result in [4] and in experiment [9] was inactive. In addition, the Potency result in [5] is “inactive”.

As for `CC(=O)Oc1ccc(C)cc1`, the Potency result in experiment [7], in [1], in experiment [2], in experiment [3] and in [6] was “inactive” throughout.

Take `CCc1ccccc1CC`: the Potency result in [7], in experiment [1], in experiment [2], in experiment [3], in experiment [6] and in experiment [8] was “inactive” throughout. For the same molecule, the call in [9] was inactive.

Turning to `CCCCCCCC=O`, the Potency result in experiment [7], in [1], in experiment [2], in experiment [3] and in [6] was “inactive” each time.

On to `CN/C(=C\[N+](=O)[O-])NCCSCc1csc(CN(C)C)n1`, for which the Potency result in experiment [7], in experiment [2], in experiment [3], in experiment [5] and in experiment [6] was “inactive” throughout. Besides, the molecule was called inactive in [4].

Take `COc1ccc(OC)cc1`: the Potency entry in experiment [7], in experiment [1], in experiment [2], in experiment [3], in [5] and in experiment [6] was “inactive” each time. In addition, the Potency result in [8] is “inactive”. Moreover, the outcome in experiment [4] and in experiment [9] was inactive.

As for `C[C@]12CC[C@@H]3c4ccc(O)cc4CC[C@H]3[C@@H]1C[C@@H](O)[C@@H]2O`, the Potency entry in [7], in [1], in experiment [2], in experiment [3] and in [6] was “inactive” in each case.

As for `Cc1ccc(S(=O)(=O)N=C=O)cc1`, the Potency entry in experiment [7], in experiment [1], in experiment [2], in experiment [3], in experiment [6] and in experiment [8] was “inactive” throughout. Moreover, the molecule was classed as inactive in experiment [9].

Turning to `O=S(=O)(O)c1ccccc1`, the Potency result in experiment [7], in experiment [2], in experiment [3], in experiment [6] and in [8] was “inactive” each time. For the same molecule, the call in [9] was inactive.

On to `COc1ccc(CCC(C)=O)cc1`, for which the Potency result in experiment [7], in experiment [1], in experiment [2], in experiment [3] and in [6] was “inactive” throughout.

With `CCCCCCCCCCO`, the Potency result in experiment [7], in experiment [1], in [2], in experiment [3] and in [6] was “inactive” throughout.

On to `C=CCCCCCCCCC(=O)O`, for which the Potency result in experiment [7], in experiment [1], in [2], in experiment [3] and in experiment [6] was “inactive” each time.

Turning to `CC(=O)OCc1ccccc1`, the Potency entry in [7], in experiment [1], in [2], in experiment [3] and in experiment [6] was “inactive” throughout.

Turning to `COc1ccccc1OCC(O)CO` (configuration not stated), the Potency result in [7], in [1], in [2], in experiment [3] and in [6] was “inactive” in each case.

For `COc1ccc(C)cc1N`, the Potency entry in experiment [7], in experiment [1], in [2], in experiment [3] and in [6] was “inactive” throughout. Further, the call in [4] was inactive.

On to `CCCCCCC=O`, for which the Potency entry in [7], in experiment [1], in experiment [2], in experiment [3] and in experiment [6] was “inactive” throughout.

For the molecule `CC(CCO)CC(C)(C)C` (configuration not stated), the Potency entry in [7], in experiment [1], in [2], in experiment [3] and in experiment [6] was “inactive” throughout.

On to `C=C(C)CNCC`, for which the Potency entry in experiment [7], in experiment [1], in experiment [2], in experiment [3], in experiment [6] and in experiment [8] was “inactive” each time. Besides, the outcome in experiment [4] and in experiment [9] was inactive.

Regarding `NCCCCCCN`, the Potency result in [7], in experiment [1], in [2], in experiment [3], in experiment [6] and in experiment [8] was “inactive” throughout. For the same molecule, the molecule was classed as inactive in [9].

With `CCCOC(=O)c1ccccc1`, the Potency entry in [7], in experiment [1], in [2], in experiment [3], in [5] and in experiment [6] was “inactive” throughout. The Potency result in [8] is “inactive”. Also, the molecule was called inactive in [4] and in experiment [9].

As to `CCO[Si](CCCN)(OCC)OCC`, the Potency entry in experiment [1], in [2], in [3], in experiment [5], in experiment [6] and in experiment [8] was “inactive” throughout. For the same molecule, the call in [4] and in [9] was inactive.

As for `Clc1ccccn1`, the Potency entry in [1], in experiment [2], in experiment [3] and in [6] was “inactive” throughout.

As for `CCO[Si](CCC#N)(OCC)OCC`, the Potency result in experiment [1], in experiment [2], in experiment [3] and in [6] was “inactive” in each case.

Turning to `CC(C)=CCl`, the Potency entry in [1], in experiment [2], in experiment [3], in experiment [5] and in experiment [6] was “inactive” each time. In addition, in experiment [4], the outcome was inactive.

In the case of `CC(=O)CC(C)(C)O`, the Potency entry in [1], in experiment [2], in [3], in [6] and in experiment [8] was “inactive” throughout. The outcome in [9] was inactive.

Consider `C=CCc1ccc(OC)c(OC)c1`, for which the Potency entry in experiment [1], in experiment [2], in [3] and in [6] was “inactive” in each case.

Consider `NCCN1CCNCC1`, for which the Potency result in experiment [1], in [2], in experiment [3], in [5] and in [6] was “inactive” in each case. Moreover, the outcome in experiment [4] was inactive.

On to `CCOC(=O)c1ccc(N)cc1`, for which the Potency entry in experiment [2], in experiment [3], in experiment [5] and in [6] was “inactive” throughout. Also, the molecule was classed as inactive in experiment [4].
